Calls of active or inactive are those of the source. Cut-off read from the data, not from the text of the source: active = remaining activity below about 50%; inactive = the rest.

The experiment deals with Phospholipase D2 (Homo sapiens) (UniProt O14939). Briefly: PLD2 inhibitors in cells, cell-based, HEK293, single concentration (AID 602143).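 Note: tested at 200 nM.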 As to conditions: HEK293 cellular PLD2 activity, percent of control; active compounds read low.
Phospholipase D2 (Homo sapiens), sequence (O14939 whole entry, looked up): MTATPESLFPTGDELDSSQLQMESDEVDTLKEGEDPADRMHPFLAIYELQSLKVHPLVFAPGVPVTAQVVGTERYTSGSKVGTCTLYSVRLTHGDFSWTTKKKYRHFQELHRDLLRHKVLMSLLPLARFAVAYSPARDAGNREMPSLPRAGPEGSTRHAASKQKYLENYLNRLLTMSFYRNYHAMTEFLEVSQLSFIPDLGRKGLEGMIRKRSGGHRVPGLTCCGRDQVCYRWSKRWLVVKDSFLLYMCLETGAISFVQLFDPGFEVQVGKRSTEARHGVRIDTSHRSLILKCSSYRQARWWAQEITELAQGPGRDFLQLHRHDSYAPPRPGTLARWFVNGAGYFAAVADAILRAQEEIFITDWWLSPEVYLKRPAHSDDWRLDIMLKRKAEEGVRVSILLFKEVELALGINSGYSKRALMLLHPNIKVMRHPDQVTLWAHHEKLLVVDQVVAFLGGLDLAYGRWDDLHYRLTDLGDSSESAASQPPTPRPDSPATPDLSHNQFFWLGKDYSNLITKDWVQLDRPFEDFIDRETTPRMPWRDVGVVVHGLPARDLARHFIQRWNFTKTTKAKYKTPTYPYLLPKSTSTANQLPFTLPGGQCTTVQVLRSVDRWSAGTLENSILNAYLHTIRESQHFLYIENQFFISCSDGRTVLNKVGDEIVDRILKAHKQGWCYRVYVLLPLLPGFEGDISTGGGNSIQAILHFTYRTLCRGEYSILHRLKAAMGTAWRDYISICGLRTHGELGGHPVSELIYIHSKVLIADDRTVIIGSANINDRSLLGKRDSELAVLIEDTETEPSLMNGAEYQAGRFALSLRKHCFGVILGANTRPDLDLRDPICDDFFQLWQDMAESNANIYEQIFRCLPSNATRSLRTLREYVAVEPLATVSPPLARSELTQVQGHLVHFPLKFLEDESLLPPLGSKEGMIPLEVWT
Phospholipase D2 (Homo sapiens), sequence (O14939 whole entry, looked up): as above
As for `Cn1c(=O)n(C2CCN(CCNC(=O)[C@H]3C[C@@H]3c3ccccc3)CC2)c2ccccc21`, the remaining activity was 78.4% (inactive).

Turning to `O=C1Cc2cc(CCN3CCN(c4nsc5ccccc45)CC3)c(Cl)cc2N1`, the remaining activity is 105% (inactive). In the case of `C[C@@H](CN1CCC2(CCc3ccccc32)CC1)NC(=O)c1cnc2ccccc2c1`, the remaining activity is 108% (inactive).

With `C[C@@H](CN1CCC(n2c(=O)[nH]c3cc(-c4cccnc4)ccc32)CC1)NC(=O)[C@H]1C[C@@H]1c1ccccc1`, the remaining activity was 72.1% (inactive).

The term remaining activity denotes the signal under treatment as a percentage of the control signal.

Source of the values: PubChem BioAssay AID602143 (Vanderbilt Specialized Chemistry Center, 2011).
